Bioassay records (PubChem BioAssay)
FEN1 inh: qHTS Assay for the Inhibitors of Human Flap endonuclease 1 (FEN1) | Potency, µM (titrated, usually from 114 µM), most hits filed as inhibitors | Recombinant FEN1 flap cleavage, fluorescence, 15 min | AID 588795, 2011 | actives 0.35% (n = 390,000) | P39748; note: nearly all actives have a fitted effect of over 65% in size
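Reaction started by adding substrate (50 nM final) to 10 nM enzyme after 15 min room-temperature compound preincubation. Reads at 0 and 15 min, with data normalized and fitted to a four-parameter Hill equation.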
WRN helicase inh: qHTS for Inhibitors of WRN Helicase; Bifunctional 3'-5' exonuclease/ATP-dependent helicase WRN (Homo sapiens), Q14191; WRN helicase unwinding, fluorescent forked duplex, kinetic; Potency, µM (titrated, usually from 114 µM), usual class: inhibitors; actives 0.46% (n = 360,000); AID 651768, 2012; note: nearly all actives have a fitted effect of over 55% in size
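Primary qHTS, 1536-well format. 20 nM WRN + compound, 15 min RT; start with 100 nM forked fluorophore/quencher duplex, 2 mM ATP (final); kinetic read ex 525/em 598 nm.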
APE1 inh-1: qHTS Assay for Inhibitors of the Human Apurinic/apyrimidinic Endonuclease 1 (APE1). DNA repair nuclease/redox regulator APEX1 (Homo sapiens), P27695. recombinant APE1, TAMRA/BHQ-2 abasic DNA cleavage fluorescence. Potency, µM (series often up to 65.8 µM), most hits filed as inhibitors. actives 0.35% (n = 350,000). AID 2517, 2012; note: nearly all actives have a fitted effect of over 55% in size
Target sequence (P27695 whole entry, looked up): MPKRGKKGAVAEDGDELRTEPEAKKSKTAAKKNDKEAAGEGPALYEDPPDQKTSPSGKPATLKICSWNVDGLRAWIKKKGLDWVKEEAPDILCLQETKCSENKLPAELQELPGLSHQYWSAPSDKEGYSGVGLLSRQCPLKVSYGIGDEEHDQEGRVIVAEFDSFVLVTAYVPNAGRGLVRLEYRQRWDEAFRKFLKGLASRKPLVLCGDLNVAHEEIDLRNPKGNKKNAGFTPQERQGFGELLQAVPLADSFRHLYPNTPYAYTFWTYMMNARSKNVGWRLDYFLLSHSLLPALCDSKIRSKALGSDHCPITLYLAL
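Quantitative HTS: incision of a TAMRA/BHQ-2 double-stranded substrate bearing a tetrahydrofuran abasic site by 0.75 nM APE1 raises fluorescence. Substrate 50 nM final, added after 15 min compound preincubation at room temperature; progress as third-minus-first kinetic read difference.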
BLM helicase inh: qHTS Assay for Inhibitors of Bloom's syndrome helicase (BLM) | RecQ-like DNA helicase BLM (Homo sapiens), P54132 | recombinant BLM DNA unwinding, fluorescence dequenching | Potency, µM (highest dose often 56.1 µM), actives largely listed as inhibitors | actives 0.2% (n = 350,000); note: nearly all actives have a fitted effect of over 35% in size
RECQ1 inh: qHTS Assay for Inhibitors of RecQ-Like Dna Helicase 1 (RECQ1); ATP-dependent DNA helicase Q1 (Homo sapiens), P46063; RECQ1 DNA unwinding, red fluorescence kinetic read; Potency, µM (top dose mostly 57.3 µM), most hits filed as inhibitors; actives 0.54% (n = 240,000); AID 2549, 2010; note: nearly all actives have a fitted effect of over 30% in size
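RECQ1T1 50 nM; forked duplex (20 bp + 30-nt ss tails) 200 nM, ATP 2 mM final; pH 8.0, 2 mM MgCl2, 2.5 ug/ml poly(dI-dC); 15 min compound preincubation; discontinuous kinetic read over 2 h at RT.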
PI5P4Ka inh: qHTS for Inhibitors of phosphatidylinositol 5-phosphate 4-kinase (PI5P4K) | Phosphatidylinositol 5-phosphate 4-kinase type-2 alpha (Homo sapiens), P48426 | PI5P4Kalpha enzyme, ADP-Glo luminescence, 60 min; active compounds read low | max response, % | actives 1.2% (n = 330,000) | AID 652105, 2013; active = max response of -50% or lower; inconclusive = between -30% and -50%; inactive = -30% or higher; note: value at the top dose of about 77 µM
Target sequence (P48426 whole entry, looked up): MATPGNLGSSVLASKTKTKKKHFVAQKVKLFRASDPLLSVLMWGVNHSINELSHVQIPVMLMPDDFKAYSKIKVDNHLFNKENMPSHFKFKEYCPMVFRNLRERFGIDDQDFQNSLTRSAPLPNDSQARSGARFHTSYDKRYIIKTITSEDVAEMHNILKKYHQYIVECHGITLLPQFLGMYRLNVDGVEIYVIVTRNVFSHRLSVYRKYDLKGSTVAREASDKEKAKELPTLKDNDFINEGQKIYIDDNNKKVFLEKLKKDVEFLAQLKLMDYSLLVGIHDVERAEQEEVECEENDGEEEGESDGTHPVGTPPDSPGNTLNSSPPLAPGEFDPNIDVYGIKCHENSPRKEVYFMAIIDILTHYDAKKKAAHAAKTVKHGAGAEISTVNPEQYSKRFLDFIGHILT
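Reactions run in 0.038 M HEPES pH 7.4, 0.28 mM EGTA, 0.1% CHAPS and 5% DMSO, with PI5P4Kalpha, substrate, compound and 5 microM ATP final, one hour at room temperature. Readout is ADP-Glo luminescence.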
APE1 dye cs: Counterscreen for APE1 Inhibitors: Fluorescent Dye Displacement Assay. shares compounds with APE1 inh-1. DNA fluorescent dye displacement counterscreen, fluorescence. Potency, µM (titrated, usually from 28.5 µM), usual class: inhibitors. actives 7% (n = 480). AID 2564, 2010;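 note: loss of thiazole orange fluorescence as the dye is displaced from duplex DNA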
Endo IV inh: Counterscreen for APE1 Inhibitors: qHTS Assay for Inhibitors of Endonuclease IV; E. coli Endo IV, fluorogenic AP-site DNA cleavage; shares compounds with APE1 inh-1; actives 4% (n = 560); Potency, µM (series often up to 27.1 µM), most hits filed as inhibitors
APE1 inh-2: Confirmation qHTS Assay for Inhibitors of the Human Apurinic/apyrimidinic Endonuclease 1 (APE1); shares compounds with APE1 inh-1; purified APE1, fluorogenic abasic-site DNA cleavage; Potency, µM (series often up to 57.1 µM), actives largely listed as inhibitors; actives 44% (n = 750); note: nearly all actives have a fitted effect of over 30% in size
APE1 FP inh: qHTS FP-Based Assay for Inhibitors of the Human Apurinic/apyrimidinic Endonuclease 1 (APE1). AID 2573, 2010. shares compounds with APE1 inh-1. Potency, µM (titrated, usually from 28.5 µM), hits mostly inhibitors. actives 7% (n = 480). APE1 binding to TAMRA-labelled double-stranded DNA, fluorescence polarization displacement
Of the large screens only hits and unclear results are named; the others gave an inactive call (follow-up assays come after a bar, where shown). This is a sample that favours compounds with a hit; in the whole collection about 1.5% have one here. Unless noted, calls come from the whole dose curve; as a rule, active = well fitted curve in the direction sought with a large enough effect; inconclusive = small, poorly fitted or top-dose-only effect, or another doubt; inactive = no such curve, though single readings can be large; an effect the other way counts as inactive or inconclusive.

COc1ccc(C2CC(=O)c3c(O)cc(O)cc3O2)cc1O (configuration not stated)	none
COc1cccc(NC(=O)C2CCCN(S(=O)(=O)c3ccc4[nH]c(=O)ccc4c3)C2)c1 (configuration not stated)	none (no result: WRN helicase inh, APE1 inh-1, RECQ1 inh, PI5P4Ka inh)
N#C/C(=C/c1cccn1-c1cccc(C(=O)O)c1)c1ccc(F)cc1	APE1 inh-1 25µM | APE1 dye cs inactive | Endo IV inh inactive | APE1 inh-2 inconclusive | APE1 FP inh inactive
COC(=O)c1c(NC(=O)COC(=O)c2ccccc2O)sc2c1CCCCC2	none
C=C(C)CCOC(=O)C(CC(=O)O)NCc1ccco1 (configuration not stated)	APE1 inh-1 inconclusive | APE1 inh-2 inconclusive
Cc1ccc(NC(=O)CN2C(=O)S/C(=C\c3cccn3-c3cccc(C(=O)O)c3)C2=O)c(C)c1	FEN1 inh inconclusive, WRN helicase inh inconclusive, APE1 inh-1 8.9µM, BLM helicase inh inconclusive, PI5P4Ka inh inconclusive | APE1 dye cs inactive | Endo IV inh inconclusive | APE1 inh-2 13µM | APE1 FP inh 16µM
Cc1ccccc1NC(=O)CN1C(=O)S/C(=C\c2cccn2-c2cccc(C(=O)O)c2)C1=O	FEN1 inh inconclusive, WRN helicase inh inconclusive, APE1 inh-1 inconclusive, RECQ1 inh inconclusive | APE1 inh-2 inconclusive
O=C1N=c2ccccc2=C1c1sc(=S)n(NC(=O)c2cccc(O)c2)c1O	none
COc1cc(/C=C2/NC(=O)NC2=O)cc(Br)c1OCc1ccc(C(=O)O)cc1	APE1 inh-1 inconclusive | APE1 inh-2 inconclusive
O=C(O)c1cccc(-n2cccc2/C=C2/NC(=O)N(Cc3ccccc3F)C2=O)c1	APE1 inh-1 13µM, RECQ1 inh inconclusive | APE1 inh-2 inconclusive
COc1ccc(CNc2ccncc2)c(OC)c1OC	none (no result: APE1 inh-1, BLM helicase inh, RECQ1 inh)
O=C(Nc1nnc(C23CC4CC(CC(C4)C2)C3)s1)c1ccc(N2C(=O)CCC2=O)cc1	APE1 inh-1 10µM | APE1 inh-2 inactive
CCCCCCC/C=C\CCCCCCCCC(=O)O	RECQ1 inh inconclusive (no result: FEN1 inh, WRN helicase inh, BLM helicase inh, PI5P4Ka inh) | Endo IV inh inactive | APE1 inh-2 inactive
O=C1CC(c2ccc(O)c(O)c2)Oc2cc(O)cc(O)c21 (configuration not stated)	FEN1 inh inconclusive, WRN helicase inh inconclusive, APE1 inh-1 13µM, RECQ1 inh inconclusive | APE1 dye cs inactive | Endo IV inh inactive | APE1 inh-2 inconclusive | APE1 FP inh inactive
O=C(c1cc(-c2ccccc2)on1)N1CCCc2ccccc21	none
O=S(=O)(NCC(c1ccco1)S(=O)(=O)c1ccccc1)c1cc(F)ccc1F (configuration not stated)	none (no result: WRN helicase inh, APE1 inh-1, RECQ1 inh, PI5P4Ka inh)
Oc1ccc(/C=N/N2CCOCC2)c(O)c1O	FEN1 inh inconclusive, WRN helicase inh inconclusive, APE1 inh-1 7.1µM | APE1 dye cs inactive | Endo IV inh inactive | APE1 inh-2 inconclusive | APE1 FP inh inactive
Cc1ccc(C2C(=O)N(C3CCCCCC3)CC(=O)N2CCC2=CCCCC2)cc1 (configuration not stated)	none (no result: WRN helicase inh, APE1 inh-1, RECQ1 inh, PI5P4Ka inh)
CN(C)C(=O)c1ccc(-c2nc(Nc3ccncc3)c3ccccc3n2)cc1	none (no result: FEN1 inh, WRN helicase inh, PI5P4Ka inh)
COc1ccc(S(=O)(=O)Nc2cccc(-c3ccc(N4CCC(C)CC4)nn3)c2)cc1OC	none (no result: WRN helicase inh, APE1 inh-1, RECQ1 inh, PI5P4Ka inh)
C=CCn1c(COc2cccc(C)c2)nnc1SCC(=O)NC(=O)NCc1ccco1	APE1 inh-1 inconclusive (no result: PI5P4Ka inh) | APE1 dye cs inactive | Endo IV inh inactive | APE1 inh-2 inconclusive | APE1 FP inh inactive
Cc1sc(NC(=O)/C=C/c2ccc3c(c2)OCO3)nc1-c1ccccc1	none
O=C(Nc1cc(C(=O)Nc2ccc(S(=O)(=O)O)cc2S(=O)(=O)O)cc(C(=O)Nc2ccc(S(=O)(=O)O)cc2S(=O)(=O)O)c1)Nc1cc(C(=O)Nc2ccc(S(=O)(=O)O)cc2S(=O)(=O)O)cc(C(=O)Nc2ccc(S(=O)(=O)O)cc2S(=O)(=O)O)c1	APE1 inh-1 7.9µM, BLM helicase inh inconclusive (no result: WRN helicase inh, PI5P4Ka inh) | Endo IV inh inconclusive | APE1 inh-2 2.5µM
CCOC(=O)Cc1cc(=O)n2[nH]c(C)c(-c3ccccc3OC)c2n1	none
O=C(O)CC/C(=C\c1ccccc1[N+](=O)[O-])c1nc2ccccc2s1	none
